According to publication PMC7862700, “An all-to-all approach to the identification of sequence-specific readers for epigenetic DNA modifications on cytosine”:

Assays:
Assay in all cases: DAPPL (digital affinity profiling via proximity ligation, sequencing); 10 mM Tris-HCl pH 7.5, 50 mM NaCl, 1 mM DTT, 4% glycerol, room temperature, 30 min; GST-TFs on glutathione beads, 16-mer random dsDNA library, 0.1% formaldehyde crosslink after washing; high values mean tight binding
FEV = molecular target: T1, FEV (Homo sapiens, UniProt Q99581 1-238); conditions: protein: recombinant; tags: N-terminal GST; dsDNA, one strand shown
T1 sequence: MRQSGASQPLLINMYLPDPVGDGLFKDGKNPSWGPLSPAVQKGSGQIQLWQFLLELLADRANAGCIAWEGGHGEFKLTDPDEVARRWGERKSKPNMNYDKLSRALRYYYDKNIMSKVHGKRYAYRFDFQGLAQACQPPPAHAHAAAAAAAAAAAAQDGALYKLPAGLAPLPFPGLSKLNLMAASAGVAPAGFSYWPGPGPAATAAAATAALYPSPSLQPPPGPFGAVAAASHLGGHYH
How it was run: (§1)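 Yeast served to express human transcription factors as GST fusions, which were then captured on glutathione beads and labelled with DNA barcodes. Pooled with a tag-only sample, they were incubated with 200 nmole of a 16-mer random double-stranded DNA library for 30 min at room temperature in Tris/NaCl/DTT/glycerol buffer, washed, crosslinked with 0.1% formaldehyde, ligated by proximity, amplified by PCR and sequenced. Dividing each hexamer's read frequency for a factor by its frequency for the tag-only sample gives the binding signal.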

ETV5 = ETV5 (Homo sapiens, UniProt P41161 1-510); conditions: protein: recombinant; tags: N-terminal GST; dsDNA, one strand shown
How it was run: as §1

HSF1 = HSF1 (Homo sapiens, UniProt Q00613 1-529); conditions: protein: recombinant; tags: N-terminal GST; chain copies: 3; dsDNA, one strand shown
How it was run: as §1

SPIC = molecular target: T2, SPIC (Homo sapiens, UniProt Q8N5J4 1-248); conditions: protein: recombinant; tags: N-terminal GST; dsDNA, one strand shown
T2 sequence: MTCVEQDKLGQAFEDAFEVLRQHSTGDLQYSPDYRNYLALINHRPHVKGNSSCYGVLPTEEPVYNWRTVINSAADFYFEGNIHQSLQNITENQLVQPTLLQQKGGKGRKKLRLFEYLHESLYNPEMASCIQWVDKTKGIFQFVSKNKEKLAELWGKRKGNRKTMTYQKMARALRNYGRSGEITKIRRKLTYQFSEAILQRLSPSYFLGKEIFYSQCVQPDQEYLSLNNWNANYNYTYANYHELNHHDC
How it was run: as §1

ELF4 = ELF4 (Homo sapiens, UniProt Q99607 1-663); conditions: protein: recombinant; tags: N-terminal GST; dsDNA, one strand shown
How it was run: as §1

ELK4 = molecular target: T3, ELK4 (Homo sapiens, UniProt P28324-2 1-405); conditions: protein: recombinant; tags: N-terminal GST; dsDNA, one strand shown
T3 sequence: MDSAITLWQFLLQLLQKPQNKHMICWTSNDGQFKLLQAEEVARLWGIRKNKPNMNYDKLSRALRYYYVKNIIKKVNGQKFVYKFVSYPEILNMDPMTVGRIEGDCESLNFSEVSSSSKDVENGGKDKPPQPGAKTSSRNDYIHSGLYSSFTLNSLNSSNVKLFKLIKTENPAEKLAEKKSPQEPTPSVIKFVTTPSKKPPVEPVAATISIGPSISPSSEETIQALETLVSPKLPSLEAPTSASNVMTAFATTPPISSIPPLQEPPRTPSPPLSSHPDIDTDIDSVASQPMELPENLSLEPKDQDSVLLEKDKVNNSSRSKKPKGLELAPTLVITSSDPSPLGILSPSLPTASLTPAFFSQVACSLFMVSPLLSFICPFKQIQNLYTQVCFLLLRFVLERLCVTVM
How it was run: as §1

ETV2 = molecular target: T4, ETV2 (Homo sapiens, UniProt O00321 1-342); conditions: protein: recombinant; tags: N-terminal GST; dsDNA, one strand shown
T4 sequence: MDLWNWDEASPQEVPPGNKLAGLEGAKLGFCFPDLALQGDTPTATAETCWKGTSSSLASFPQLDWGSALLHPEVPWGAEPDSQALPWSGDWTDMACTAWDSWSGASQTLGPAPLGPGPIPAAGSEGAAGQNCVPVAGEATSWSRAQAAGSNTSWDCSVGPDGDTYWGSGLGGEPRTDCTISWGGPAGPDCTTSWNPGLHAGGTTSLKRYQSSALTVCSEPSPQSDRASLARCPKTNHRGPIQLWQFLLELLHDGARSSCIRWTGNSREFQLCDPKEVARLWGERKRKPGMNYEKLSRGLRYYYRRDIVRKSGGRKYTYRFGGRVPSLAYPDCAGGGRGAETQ
How it was run: as §1

ELF3 = molecular target: T5, ELF3 (Homo sapiens, UniProt P78545 1-371); conditions: protein: recombinant; tags: N-terminal GST; dsDNA, one strand shown
T5 sequence: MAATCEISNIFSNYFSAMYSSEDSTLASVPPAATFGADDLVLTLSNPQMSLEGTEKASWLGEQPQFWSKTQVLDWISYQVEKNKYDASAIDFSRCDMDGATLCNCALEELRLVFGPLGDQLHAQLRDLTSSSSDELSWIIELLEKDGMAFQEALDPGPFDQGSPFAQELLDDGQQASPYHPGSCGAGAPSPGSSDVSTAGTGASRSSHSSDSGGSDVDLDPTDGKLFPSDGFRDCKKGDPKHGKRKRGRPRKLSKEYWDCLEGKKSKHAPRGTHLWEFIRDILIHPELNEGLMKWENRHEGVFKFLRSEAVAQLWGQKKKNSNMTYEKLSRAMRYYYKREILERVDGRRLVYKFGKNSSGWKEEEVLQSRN
How it was run: as §1

CRX = CRX (Homo sapiens, UniProt O43186 1-299); conditions: protein: recombinant; tags: N-terminal GST; dsDNA, one strand shown
How it was run: as §1

ETV1 = ETV1 (Homo sapiens, UniProt P50549 1-477); conditions: protein: recombinant; tags: N-terminal GST; dsDNA, one strand shown
How it was run: as §1

ERF = molecular target: T6, ERF (Homo sapiens, UniProt P50548 1-548); conditions: protein: recombinant; tags: N-terminal GST; dsDNA, one strand shown
T6 sequence: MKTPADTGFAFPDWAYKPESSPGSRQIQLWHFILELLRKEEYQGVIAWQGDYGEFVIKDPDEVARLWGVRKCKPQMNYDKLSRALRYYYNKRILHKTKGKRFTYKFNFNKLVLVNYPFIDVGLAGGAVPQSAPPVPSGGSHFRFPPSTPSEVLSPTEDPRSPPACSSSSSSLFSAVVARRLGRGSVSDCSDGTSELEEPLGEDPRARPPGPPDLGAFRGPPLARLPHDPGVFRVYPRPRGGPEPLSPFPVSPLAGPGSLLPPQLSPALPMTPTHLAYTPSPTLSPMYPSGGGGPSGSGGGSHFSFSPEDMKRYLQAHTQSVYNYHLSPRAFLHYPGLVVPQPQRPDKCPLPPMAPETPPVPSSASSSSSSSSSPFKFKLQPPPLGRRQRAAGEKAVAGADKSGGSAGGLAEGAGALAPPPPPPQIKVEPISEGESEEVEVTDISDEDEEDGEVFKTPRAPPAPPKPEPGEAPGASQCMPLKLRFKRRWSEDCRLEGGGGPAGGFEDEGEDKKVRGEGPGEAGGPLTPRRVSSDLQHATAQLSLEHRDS
How it was run: as §1

ETV3L = molecular target: T7, ETV3L (Homo sapiens, UniProt Q6ZN32 1-361); conditions: protein: recombinant; tags: N-terminal GST; dsDNA, one strand shown
T7 sequence: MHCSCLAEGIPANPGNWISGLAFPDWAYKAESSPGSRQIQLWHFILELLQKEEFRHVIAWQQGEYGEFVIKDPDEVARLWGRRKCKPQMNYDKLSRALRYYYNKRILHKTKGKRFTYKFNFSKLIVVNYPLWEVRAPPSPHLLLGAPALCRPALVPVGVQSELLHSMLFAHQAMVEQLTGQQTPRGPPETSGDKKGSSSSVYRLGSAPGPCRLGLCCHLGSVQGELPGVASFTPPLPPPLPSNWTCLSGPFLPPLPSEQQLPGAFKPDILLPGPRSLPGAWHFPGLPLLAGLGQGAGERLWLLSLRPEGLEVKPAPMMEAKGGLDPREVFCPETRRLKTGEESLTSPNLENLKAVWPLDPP
How it was run: as §1

ETS2 = molecular target: T8, ETS2 (Homo sapiens, UniProt P15036 1-469); conditions: protein: recombinant; tags: N-terminal GST; dsDNA, one strand shown
T8 sequence: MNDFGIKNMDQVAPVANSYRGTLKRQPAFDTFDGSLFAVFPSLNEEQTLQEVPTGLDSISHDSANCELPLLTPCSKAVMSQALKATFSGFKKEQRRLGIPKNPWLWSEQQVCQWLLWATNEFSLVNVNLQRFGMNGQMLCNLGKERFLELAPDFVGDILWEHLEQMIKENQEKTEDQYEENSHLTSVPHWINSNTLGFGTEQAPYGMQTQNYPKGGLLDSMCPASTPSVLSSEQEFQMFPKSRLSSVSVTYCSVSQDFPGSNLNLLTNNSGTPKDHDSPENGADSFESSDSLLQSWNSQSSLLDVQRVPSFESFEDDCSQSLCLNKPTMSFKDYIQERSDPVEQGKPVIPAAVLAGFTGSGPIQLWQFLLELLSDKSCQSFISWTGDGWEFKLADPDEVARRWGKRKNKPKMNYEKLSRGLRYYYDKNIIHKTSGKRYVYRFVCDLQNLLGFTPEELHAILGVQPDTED
How it was run: as §1

SPDEF = molecular target: T9, SPDEF (Homo sapiens, UniProt O95238 1-335); conditions: protein: recombinant; tags: N-terminal GST; dsDNA, one strand shown
T9 sequence: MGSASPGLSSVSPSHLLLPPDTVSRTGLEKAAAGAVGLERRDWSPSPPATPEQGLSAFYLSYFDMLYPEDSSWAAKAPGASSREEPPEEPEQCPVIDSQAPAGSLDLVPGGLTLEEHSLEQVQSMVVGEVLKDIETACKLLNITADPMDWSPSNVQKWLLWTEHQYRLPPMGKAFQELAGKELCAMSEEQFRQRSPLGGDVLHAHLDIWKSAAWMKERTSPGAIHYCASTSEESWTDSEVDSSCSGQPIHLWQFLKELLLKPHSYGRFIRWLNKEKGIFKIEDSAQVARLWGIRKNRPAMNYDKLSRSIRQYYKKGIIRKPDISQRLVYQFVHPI
How it was run: as §1

ETV7 = molecular target: T10, ETV7 (Homo sapiens, UniProt Q9Y603 1-341); conditions: protein: recombinant; tags: N-terminal GST; dsDNA, one strand shown
T10 sequence: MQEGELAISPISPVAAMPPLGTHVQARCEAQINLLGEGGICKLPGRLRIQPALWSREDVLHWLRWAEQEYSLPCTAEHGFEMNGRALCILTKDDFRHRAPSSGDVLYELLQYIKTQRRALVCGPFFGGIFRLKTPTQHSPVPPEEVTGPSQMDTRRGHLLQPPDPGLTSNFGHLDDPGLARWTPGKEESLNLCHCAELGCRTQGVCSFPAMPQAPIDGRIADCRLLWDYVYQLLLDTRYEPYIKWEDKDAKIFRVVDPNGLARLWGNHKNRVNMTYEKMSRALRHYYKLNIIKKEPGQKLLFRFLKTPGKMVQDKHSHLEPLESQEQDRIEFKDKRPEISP
How it was run: as §1

ELF5 = molecular target: T11, ELF5 (Homo sapiens, UniProt Q9UKW6-2 1-255); conditions: protein: recombinant; tags: N-terminal GST; dsDNA, one strand shown
T11 sequence: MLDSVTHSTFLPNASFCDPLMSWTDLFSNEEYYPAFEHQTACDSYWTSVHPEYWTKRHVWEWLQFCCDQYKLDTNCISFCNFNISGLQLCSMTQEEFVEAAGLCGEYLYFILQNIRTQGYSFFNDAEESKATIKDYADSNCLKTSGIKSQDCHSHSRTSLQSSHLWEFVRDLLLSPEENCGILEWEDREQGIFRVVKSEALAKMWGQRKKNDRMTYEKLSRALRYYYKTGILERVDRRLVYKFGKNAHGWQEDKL
How it was run: as §1

ETV3 = molecular target: T12, ETV3 (Homo sapiens, UniProt P41162-2 1-143); conditions: protein: recombinant; tags: N-terminal GST; dsDNA, one strand shown
T12 sequence: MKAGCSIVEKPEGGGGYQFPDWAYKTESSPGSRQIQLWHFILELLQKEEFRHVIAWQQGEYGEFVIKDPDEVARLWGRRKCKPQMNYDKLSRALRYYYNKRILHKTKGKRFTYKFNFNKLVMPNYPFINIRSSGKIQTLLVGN
How it was run: as §1

ETV6 = ETV6 (Homo sapiens, UniProt P41212 1-452); conditions: protein: recombinant; tags: N-terminal GST; dsDNA, one strand shown
How it was run: as §1

Chain of HSF1 (Q00613 whole entry): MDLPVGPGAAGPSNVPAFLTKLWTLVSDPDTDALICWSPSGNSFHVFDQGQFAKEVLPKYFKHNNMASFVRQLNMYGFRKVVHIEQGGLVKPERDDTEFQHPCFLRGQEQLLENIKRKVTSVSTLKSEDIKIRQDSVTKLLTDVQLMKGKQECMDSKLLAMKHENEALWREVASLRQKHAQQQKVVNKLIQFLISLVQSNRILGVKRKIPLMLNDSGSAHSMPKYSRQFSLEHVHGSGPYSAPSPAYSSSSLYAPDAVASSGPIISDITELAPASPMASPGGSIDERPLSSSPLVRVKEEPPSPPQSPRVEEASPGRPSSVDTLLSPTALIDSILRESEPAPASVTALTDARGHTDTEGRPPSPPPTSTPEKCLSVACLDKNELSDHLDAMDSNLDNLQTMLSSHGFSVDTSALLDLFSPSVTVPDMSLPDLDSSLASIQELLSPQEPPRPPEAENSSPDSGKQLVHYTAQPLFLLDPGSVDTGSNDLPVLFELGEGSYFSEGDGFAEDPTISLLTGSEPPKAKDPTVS
Chain of ETV5 (P41161 whole entry): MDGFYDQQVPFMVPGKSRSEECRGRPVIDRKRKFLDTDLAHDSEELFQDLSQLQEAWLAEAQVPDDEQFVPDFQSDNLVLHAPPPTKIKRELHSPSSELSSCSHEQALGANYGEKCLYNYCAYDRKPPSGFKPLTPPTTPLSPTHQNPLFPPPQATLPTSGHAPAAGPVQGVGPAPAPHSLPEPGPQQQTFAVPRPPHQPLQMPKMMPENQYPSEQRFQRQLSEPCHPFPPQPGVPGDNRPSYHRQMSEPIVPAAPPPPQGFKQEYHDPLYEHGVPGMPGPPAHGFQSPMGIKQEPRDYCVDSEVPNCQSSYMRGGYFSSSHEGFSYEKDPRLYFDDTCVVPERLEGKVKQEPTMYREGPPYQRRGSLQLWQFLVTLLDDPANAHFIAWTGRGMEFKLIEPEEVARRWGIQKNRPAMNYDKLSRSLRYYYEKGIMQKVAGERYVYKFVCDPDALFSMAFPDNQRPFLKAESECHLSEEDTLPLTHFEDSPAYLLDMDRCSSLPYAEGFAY
Chain of ELF4 (Q99607 whole entry): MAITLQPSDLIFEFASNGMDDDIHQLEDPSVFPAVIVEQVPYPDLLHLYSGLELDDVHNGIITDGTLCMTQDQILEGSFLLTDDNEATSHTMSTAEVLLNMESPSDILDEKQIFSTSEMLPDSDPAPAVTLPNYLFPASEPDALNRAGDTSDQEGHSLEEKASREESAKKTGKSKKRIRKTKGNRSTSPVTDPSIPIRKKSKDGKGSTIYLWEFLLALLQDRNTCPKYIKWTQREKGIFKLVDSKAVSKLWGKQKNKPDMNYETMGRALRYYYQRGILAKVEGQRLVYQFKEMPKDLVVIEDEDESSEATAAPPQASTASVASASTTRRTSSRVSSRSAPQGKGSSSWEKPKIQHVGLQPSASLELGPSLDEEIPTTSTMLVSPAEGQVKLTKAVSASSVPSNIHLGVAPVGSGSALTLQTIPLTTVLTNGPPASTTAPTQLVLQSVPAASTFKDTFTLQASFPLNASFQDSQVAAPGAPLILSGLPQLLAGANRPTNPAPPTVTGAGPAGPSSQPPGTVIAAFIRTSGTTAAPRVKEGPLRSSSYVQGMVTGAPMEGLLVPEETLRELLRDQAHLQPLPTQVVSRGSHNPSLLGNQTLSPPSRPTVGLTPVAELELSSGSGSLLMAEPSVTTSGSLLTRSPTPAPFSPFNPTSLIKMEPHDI
Chain of ETV1 (P50549 whole entry): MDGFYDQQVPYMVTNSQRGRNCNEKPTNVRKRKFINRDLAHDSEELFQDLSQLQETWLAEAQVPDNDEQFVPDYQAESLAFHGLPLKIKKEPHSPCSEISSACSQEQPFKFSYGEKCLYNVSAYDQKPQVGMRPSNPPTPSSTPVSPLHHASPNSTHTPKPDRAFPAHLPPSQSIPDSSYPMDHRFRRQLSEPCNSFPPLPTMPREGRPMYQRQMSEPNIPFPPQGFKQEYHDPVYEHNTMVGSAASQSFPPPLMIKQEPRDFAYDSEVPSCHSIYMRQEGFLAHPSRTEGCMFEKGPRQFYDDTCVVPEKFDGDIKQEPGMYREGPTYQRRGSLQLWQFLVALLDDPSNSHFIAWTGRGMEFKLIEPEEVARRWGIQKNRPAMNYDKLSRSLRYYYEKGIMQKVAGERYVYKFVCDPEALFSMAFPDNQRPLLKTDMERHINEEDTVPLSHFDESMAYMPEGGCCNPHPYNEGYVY
Chain of CRX (O43186 whole entry): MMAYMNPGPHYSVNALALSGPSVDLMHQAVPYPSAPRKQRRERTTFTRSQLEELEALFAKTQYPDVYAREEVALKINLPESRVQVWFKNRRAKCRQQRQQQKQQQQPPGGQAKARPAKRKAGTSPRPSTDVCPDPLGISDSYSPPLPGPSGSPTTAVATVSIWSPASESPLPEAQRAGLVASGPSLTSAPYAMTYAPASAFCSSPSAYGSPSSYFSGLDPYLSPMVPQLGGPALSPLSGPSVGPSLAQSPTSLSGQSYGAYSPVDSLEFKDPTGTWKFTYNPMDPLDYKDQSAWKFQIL
Chain of ETV6 (P41212 whole entry): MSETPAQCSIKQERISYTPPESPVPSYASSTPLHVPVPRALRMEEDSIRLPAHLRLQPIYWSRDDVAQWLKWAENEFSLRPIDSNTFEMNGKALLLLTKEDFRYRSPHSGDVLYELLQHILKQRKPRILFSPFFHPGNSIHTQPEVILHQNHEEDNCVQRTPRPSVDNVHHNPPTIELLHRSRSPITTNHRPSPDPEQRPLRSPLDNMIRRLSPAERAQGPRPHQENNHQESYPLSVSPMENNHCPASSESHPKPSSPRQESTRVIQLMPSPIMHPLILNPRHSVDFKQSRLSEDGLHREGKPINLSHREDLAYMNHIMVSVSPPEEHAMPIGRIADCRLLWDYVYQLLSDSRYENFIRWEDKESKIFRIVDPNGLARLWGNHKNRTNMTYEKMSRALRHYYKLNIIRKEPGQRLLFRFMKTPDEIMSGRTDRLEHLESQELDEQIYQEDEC

TACGGC
binding signal (FEV): 1.15 fold enrichment (6-mer frequency, TF over GST control) | binding signal (ETV5): 1.15 fold enrichment (6-mer frequency, TF over GST control) | binding signal (HSF1): 1.02 fold enrichment (6-mer frequency, TF over GST control) | binding signal (SPIC): 1.05 fold enrichment (6-mer frequency, TF over GST control) | binding signal (ELF4): 1.28 fold enrichment (6-mer frequency, TF over GST control) | binding signal (ELK4): 1.19 fold enrichment (6-mer frequency, TF over GST control) | binding signal (ETV2): 1.12 fold enrichment (6-mer frequency, TF over GST control) | binding signal (ELF3): 1.14 fold enrichment (6-mer frequency, TF over GST control) | binding signal (CRX): 1.2 fold enrichment (6-mer frequency, TF over GST control) | binding signal (ETV1): 1.14 fold enrichment (6-mer frequency, TF over GST control) | binding signal (ERF): 1.32 fold enrichment (6-mer frequency, TF over GST control) | binding signal (ETV3L): 1.26 fold enrichment (6-mer frequency, TF over GST control) | binding signal (ETS2): 1.22 fold enrichment (6-mer frequency, TF over GST control) | binding signal (SPDEF): 1.18 fold enrichment (6-mer frequency, TF over GST control) | binding signal (ETV7): 1.13 fold enrichment (6-mer frequency, TF over GST control) | binding signal (ELF5): 1.2 fold enrichment (6-mer frequency, TF over GST control) | binding signal (ETV3): 1.21 fold enrichment (6-mer frequency, TF over GST control) | binding signal (ETV6): 1.2 fold enrichment (6-mer frequency, TF over GST control)
